D1 potentiator – human D1 dopamine receptor positive modulation | 360,000 compounds, 0.036% hits | P21728 | AID 504651 | HEK293 TREx D1 cells, calcium flux, dopamine EC20 potentiation | potentiation, % at 10 µM; in the data active = potentiation above about 30%; note: 0% is about no effect
D1 antag – antagonists of human D1 dopamine receptor. 360,000 compounds, 3.2% hits. P21728. HEK293 TREx D1 cells, calcium flux, dopamine EC80; active compounds read low. activity change, negative = inhibition, % at 10 µM; in the data active = activity change below about -30%; note: % is set by controls: 0 for no effect and ±100 for the full control effect
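Cells carrying a force-coupled, tetracycline-inducible human D1 receptor report calcium flux. Each well gets a 10 s baseline, compound with 180 s monitoring, then an EC80 dopamine stimulus with a second 180 s kinetic read.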
GRP78 ERSR act – inducers of ER stress response in human glioma cells | U87-MG GRP78 promoter luciferase reporter, 16 h | Potency, µM, inactives show at the top dose activation, usual class: activators | 420,000 compounds, 0.02% hits; active = well fitted activation curve with a large enough effect; inconclusive = small, poorly fitted or top-dose-only effect; inactive = no such curve, though single readings can be large or run the other way; note: potency is the fitted concentration of half-maximal effect; series mostly up to about 76 µM; % of control where 0% means no effect; nearly all actives have a fitted effect of over 35% in size
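Stably transfected U87-MG human glioma cells carrying a GRP78-based luminescent sensor were seeded at 1000 cells/well, pin-dosed with compounds and incubated 16 h. Luciferase reagent was then added, and end-point luminescence was read after 10 min at room temperature.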
TRHR ag – agonists of human TRH receptor; activation, % at 2 µM; TRHR cells, calcium flux fluo-8, FDSS agonist mode; AID 493084; 360,000 compounds, 0.18% hits; P34981; note: 0% is about no effect
Target sequence (P34981 whole entry, looked up): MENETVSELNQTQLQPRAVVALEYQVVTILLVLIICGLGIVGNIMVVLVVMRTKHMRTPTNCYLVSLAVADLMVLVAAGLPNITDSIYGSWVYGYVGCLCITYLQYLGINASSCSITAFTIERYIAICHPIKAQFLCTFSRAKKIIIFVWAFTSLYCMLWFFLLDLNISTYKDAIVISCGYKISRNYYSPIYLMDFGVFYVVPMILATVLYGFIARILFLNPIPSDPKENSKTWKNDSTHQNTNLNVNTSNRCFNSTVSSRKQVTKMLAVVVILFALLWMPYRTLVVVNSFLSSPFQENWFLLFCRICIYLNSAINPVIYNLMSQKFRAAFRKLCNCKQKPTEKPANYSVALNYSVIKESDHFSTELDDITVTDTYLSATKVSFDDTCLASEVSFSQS
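Steps: seed TRHR cells overnight; add fluo-8 no-wash Ca dye, RT 30 min–1.5 h; record 10 s baseline; pin-transfer compounds; monitor fluorescence 1 cycle/s for the agonist window. Calcium increases flag candidate agonists.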
TRHR PAM – allosteric enhancers of human TRH receptor; 360,000 compounds, 0.66% hits; enhancement, % at 2 µM; P34981; TRHR cells, fluo-8 calcium fluorescence, EC20 TRH enhancement; in the data active = enhancement above about 30%; note: 0% is about no effect
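Enhancer read-out: after compound pinning and an initial kinetic agonist-mode read, an EC20 of TRH (10 nM final) was injected and fluo-8 calcium signal (Ex 480/Em 530) followed at 1 s/cycle for 100 cycles in TRHR-expressing cells.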
D1 ag – activates the human D1 dopamine receptor; HEK293 T-REx D1 cells, calcium flux, agonist mode; activation, % at 2 µM; 360,000 compounds, 1% hits; AID 504660; note: 0% is about no effect
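Tetracycline-induced HEK293 TREx D1 cells, force-coupled to calcium signalling, were dye-loaded with a no-wash calcium kit. Compound was pin-added after a 10 s baseline. Fluorescence was read kinetically at 1 cycle/s for 180 s, with calcium rises flagged as agonism.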
* marks the source's active call; other numbers are inactive results; ! = not confirmed by another sample. This is a sample that favours compounds with a hit; in the whole collection about 4% have one here. Cut-off read from the data, not from the text of the source, unless noted: active = activation above about 30%; inactive = the rest.

What do the screens show for `Cc1ccccc1NC(=O)CSc1nc(-c2ccco2)nc2cc(=O)[nH]n12`?
D1 potentiator: 0; D1 antag: 6; GRP78 ERSR act: -2%; TRHR ag: 0; TRHR PAM: 19; D1 ag: 1

How did COc1cc(NC(=O)c2ccccn2)cc(OC)c1OC do in these assays?
D1 potentiator: -2; D1 antag: 17; GRP78 ERSR act: 1%; TRHR ag: 0; TRHR PAM: 30*; D1 ag: 0

Results for Cc1ccc2cn[nH]c2c1NC(=S)NC(=O)c1ccccc1 ?
GRP78 ERSR act: -1%

Results for O=C(NCCN1CCOCC1)c1cc(-c2cccs2)on1 ?
D1 potentiator: 5; D1 antag: 1; GRP78 ERSR act: 11µM*; TRHR ag: 0; TRHR PAM: -11; D1 ag: -1

How did CC(C)(C)C1CCCCC1NC(=O)c1ccncc1 (configuration not stated) do in these assays?
D1 potentiator: 1; D1 antag: 5; GRP78 ERSR act: -2%; TRHR ag: -1; TRHR PAM: 0; D1 ag: 3

How did CC1CCN(CCCCOc2ccc([N+](=O)[O-])cc2)CC1 do in these assays?
D1 potentiator: -2; D1 antag: -44*; GRP78 ERSR act: -2%; TRHR ag: 1; TRHR PAM: 8; D1 ag: 2

Results for CC(=O)Nc1cc(NC(C)=O)cc(C(=O)NCC2(N3CCOCC3)CCCCC2)c1 ?
D1 potentiator: -4; D1 antag: -3; GRP78 ERSR act: -4%; TRHR ag: 0; TRHR PAM: 3; D1 ag: 2

What do the screens show for `CCOC(=O)C1(CCOc2ccccc2)CCN(Cc2ccc(O)c(Cl)c2)CC1`?
D1 potentiator: -6; D1 antag: -39*; GRP78 ERSR act: -6%; TRHR ag: 0; TRHR PAM: -5; D1 ag: 24

What do the screens show for `O=S(=O)(NCc1ccc(C(F)(F)F)cc1)c1ccc(-n2cnnn2)cc1`?
D1 potentiator: -5; D1 antag: -39*; GRP78 ERSR act: -4%; TRHR ag: 0; TRHR PAM: -12; D1 ag: 10

How did Cn1c(=O)c(C(=O)NNC(=O)c2cccc(Cl)c2)c(O)c2ccccc21 do in these assays?
D1 potentiator: -1; D1 antag: 0; GRP78 ERSR act: -2%; TRHR ag: 0; TRHR PAM: -1; D1 ag: 2

What do the screens show for `COc1cc2c(cc1OC)CN(C(=O)C(CCSC)NS(=O)(=O)c1ccc(C)cc1)CC2` (configuration not stated)?
D1 potentiator: -8; D1 antag: 5; GRP78 ERSR act: 3%; TRHR ag: -1; TRHR PAM: 4; D1 ag: 1

How did Cc1nn2c(NCCCN(C)C)c3c(nc2c1-c1ccccc1)CCCC3 do in these assays?
D1 potentiator: -4; D1 antag: -38*; GRP78 ERSR act: 1%; TRHR ag: 1; TRHR PAM: 3; D1 ag: 20

How did Cc1cc(C)cc(-n2ccnc(NCc3ccc(F)cc3)c2=O)c1 do in these assays?
D1 potentiator: 1; D1 antag: -17; GRP78 ERSR act: -2%; TRHR ag: 0; TRHR PAM: 3; D1 ag: 2

Results for Cc1cc(C)nc(CCNC(=O)c2cc(COc3ccc(F)cc3F)on2)n1 ?
D1 potentiator: 2; D1 antag: -34*; GRP78 ERSR act: 2%; TRHR ag: -1; TRHR PAM: 0; D1 ag: 1

What do the screens show for `Cc1ccc(NC(=O)CC2S/C(=N/N=C/c3c[nH]c4ccccc34)NC2=O)cc1` (configuration not stated)?
D1 potentiator: 0; D1 antag: -11; GRP78 ERSR act: -4%; TRHR ag: 3; TRHR PAM: -2; D1 ag: 5

What do the screens show for `COc1ccc(-c2csc(NC(=O)c3ccc(OCC(=O)N4CCOCC4)c(OC)c3)n2)cc1OC`?
D1 potentiator: -3; D1 antag: 7; GRP78 ERSR act: -7%; TRHR ag: 1; TRHR PAM: -1; D1 ag: 1

How did COc1ccc(N(Cc2cccs2)C(=O)c2ccc(OCC(C)C)cc2)cc1 do in these assays?
D1 potentiator: 3; D1 antag: 3; GRP78 ERSR act: -1%; TRHR ag: 0; TRHR PAM: 19; D1 ag: 34*

How did COCCCNc1nc2c(S(=O)(=O)c3ccc(C)c(C)c3)nnn2c2ccc(Cl)cc12 do in these assays?
D1 potentiator: -7; D1 antag: -66*; GRP78 ERSR act: -2%; TRHR ag: 0; TRHR PAM: -14; D1 ag: 2

How did O=C(CCn1cccn1)N1CCCC(N2CCN(c3cccc(C(F)(F)F)c3)CC2)C1 (configuration not stated) do in these assays?
D1 potentiator: 2; D1 antag: 7; GRP78 ERSR act: -1%; TRHR ag: 0; TRHR PAM: 34*; D1 ag: 2

Results for Cc1cnc2c(C)cccc2c1C ?
GRP78 ERSR act: -3%

What do the screens show for `CC[C@]12c3[nH]c4cc(-c5ccco5)ccc4c3CCN1C(=O)[C@@H](CC(=O)NCCC1=CCCCC1)C[C@@H]2C(=O)N1CCN(C(=O)c2ccco2)CC1`?
GRP78 ERSR act: -2%

What do the screens show for `CCCCNC(=O)Cn1c(SCc2cccc(F)c2)nc2ccncc21`?
GRP78 ERSR act: 1%

How did COc1ccc(-n2cc(CNCCc3nc(C)cc(C)n3)c(-c3ccccc3Cl)n2)cc1 do in these assays?
D1 potentiator: -1; D1 antag: 25; GRP78 ERSR act: -1%; TRHR ag: 1; TRHR PAM: 14; D1 ag: 40*

How did CCN(CC)CCNC(=O)c1ccc(NC(=O)c2ccc(Cl)c(S(=O)(=O)N3CCCCCC3)c2)cc1 do in these assays?
D1 potentiator: -17; D1 antag: -47*; GRP78 ERSR act: -7%; TRHR ag: 1; TRHR PAM: -4; D1 ag: 3

How did COc1ccc(CNc2ncnc3ccc(-c4ccc5c(c4)OCO5)cc23)c(OC)c1 do in these assays?
GRP78 ERSR act: 3%

How did CCc1ccc(NC(=O)Nc2cccs2)cc1 do in these assays?
D1 potentiator: -7; D1 antag: -37*; GRP78 ERSR act: -1%; TRHR ag: 1; TRHR PAM: -5; D1 ag: 11

What do the screens show for `CCOC(=O)C1CCCN(CCC(=O)Nc2cccc(C)c2)C1` (configuration not stated)?
D1 potentiator: -7; D1 antag: -38*!; GRP78 ERSR act: -6%; TRHR ag: -1; TRHR PAM: 0; D1 ag: 5

High-throughput results from PubChem.
